Results reported in PubChem BioAssay (NCI).
About 83,000 compounds went through this panel and 20% of them were active in at least one assay; those are over-represented in the sample as a whole.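 96-well plates, one dose, 48 hours. Percent growth reported; active if below 10.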 The source made the active and inactive calls.

Experiments:
Experiment in all cases: NCI-60 one-dose screen, 48 h (100 = growth as untreated, 0 = no growth, -100 = all killed)
Conditions in all cases: 10 µM unless noted
NCI-H23 lung = system: NCI-H23 lung
NCI-H226 lung = system: NCI-H226 lung
NCI-H322M lung = system: NCI-H322M lung
HOP-62 NSCLC = system: HOP-62 NSCLC
NCI-H460 lung = system: NCI-H460 lung
HOP-92 NSCLC = system: HOP-92 NSCLC
NCI-H522 lung = system: NCI-H522 lung
A549/ATCC NSCLC = system: A549/ATCC NSCLC
786-0 renal = system: 786-0 renal
COLO 205 colon = system: COLO 205 colon

Measured: growth

COc1cc(NC(=O)c2cncnc2Nc2ccc3c(ccn3Cc3cccc(F)c3)c2)cc(OC)c1
inactive: NCI-H23 lung 79.1% | NCI-H226 lung 80.3% | NCI-H322M lung 84.1% | HOP-62 NSCLC 52.7% | NCI-H460 lung 45.9% | HOP-92 NSCLC 83.4% | NCI-H522 lung 44.3% | A549/ATCC NSCLC 40.4% | 786-0 renal 81.1% | COLO 205 colon 61.3%

CC/C(=C(/c1ccc(Cl)cc1)c1ccc(OCCN(CC)CC)cc1)c1ccc(OC)cc1
inactive: NCI-H23 lung 48.7% | NCI-H226 lung 80.5% | NCI-H322M lung 66.9% | HOP-62 NSCLC 89.2% | NCI-H460 lung 16.6% | HOP-92 NSCLC 51.7% | NCI-H522 lung 66.6% | A549/ATCC NSCLC 48.8% | 786-0 renal 49.5% | COLO 205 colon 22.2%

NCCNc1ccc([N+](=O)[O-])cc1
inactive: NCI-H23 lung 112% | NCI-H226 lung 99.5% | NCI-H322M lung 112% | HOP-62 NSCLC 104% | NCI-H460 lung 111% | HOP-92 NSCLC 98.9% | NCI-H522 lung 94.9% | A549/ATCC NSCLC 108% | 786-0 renal 99.5% | COLO 205 colon 120%

COC(=O)c1cc(-c2ccc(OC)c(OC)c2)[nH]c1N/N=C/c1c(Cl)cccc1Cl
inactive: NCI-H23 lung 40.7% | NCI-H226 lung 62.4% | NCI-H322M lung 55.1% | NCI-H460 lung 14.6% | HOP-92 NSCLC 52.7% | NCI-H522 lung 13.7% | A549/ATCC NSCLC 43% | COLO 205 colon 28%
active: HOP-62 NSCLC -7.06% | 786-0 renal 8.47%

COc1nc2ccccc2cc1/C=C1/C=C(c2ccccc2)NC1=O
inactive: NCI-H23 lung 56.3% | NCI-H226 lung 55.4% | NCI-H322M lung 81.3% | HOP-62 NSCLC 39.2% | NCI-H460 lung 15.7% | HOP-92 NSCLC 32.5% | NCI-H522 lung 38.5% | A549/ATCC NSCLC 41.7% | 786-0 renal 29.5% | COLO 205 colon 29.3%

CN1CCN(Cc2ccc(NC(=O)c3cc(C#Cc4cnc(N)c5ncccc45)n(C)n3)cc2C(F)(F)F)CC1
active: NCI-H460 lung 9.09% | 786-0 renal 9.92%
inactive: NCI-H23 lung 97.8% | NCI-H226 lung 115% | NCI-H322M lung 127% | HOP-62 NSCLC 100% | HOP-92 NSCLC 103% | NCI-H522 lung 99.7% | A549/ATCC NSCLC 47.5% | COLO 205 colon 115%

N#CC1=C(N)Oc2c(ccc3ccccc23)C1c1cc2ccccc2n2nnnc12 (stereo not given)
inactive: NCI-H23 lung 36.6% | NCI-H226 lung 53.6% | NCI-H322M lung 34% | HOP-62 NSCLC 24.6% | NCI-H460 lung 11.3% | HOP-92 NSCLC 49.2% | NCI-H522 lung 12.3% | A549/ATCC NSCLC 33.4% | 786-0 renal 13.4% | COLO 205 colon 48.4%

CCCCC/C=C/CCC(=O)N[C@H]1[C@H](Oc2c3cc4cc2Oc2ccc(cc2Cl)[C@@H](O[C@@H]2O[C@H](CO)[C@@H](O)[C@H](O)[C@H]2NC(C)=O)[C@@H]2NC(=O)[C@H](NC(=O)[C@@H]4NC(=O)[C@H]4NC(=O)[C@@H](Cc5ccc(c(Cl)c5)O3)NC(=O)[C@@H](N)c3ccc(O)c(c3)Oc3cc(O)cc4c3)c3ccc(O)c(c3)-c3c(O[C@H]4O[C@H](CO)[C@@H](O)[C@H](O)[C@@H]4O)cc(O)cc3[C@H](C(=O)O)NC2=O)O[C@H](CO)[C@H](O)[C@@H]1O
inactive: NCI-H23 lung 93.4% | NCI-H226 lung 105% | NCI-H322M lung 108% | HOP-62 NSCLC 113% | NCI-H460 lung 107% | HOP-92 NSCLC 96.4% | NCI-H522 lung 103% | A549/ATCC NSCLC 99.8% | 786-0 renal 101% | COLO 205 colon 103%

O=C1OCC2=C1C(c1cccc(F)c1)c1cc3c(cc1N2CCO)CCC3 (stereo not given)
active: NCI-H460 lung 6.75% | COLO 205 colon -25.6%
inactive: NCI-H23 lung 24.7% | NCI-H226 lung 39.6% | NCI-H322M lung 40.9% | HOP-62 NSCLC 26.2% | HOP-92 NSCLC 58.5% | NCI-H522 lung 11.6% | A549/ATCC NSCLC 17.3% | 786-0 renal 32.3%

CC1(C)CC(=O)C2=C(C1)OC(C(=O)c1ccccc1)C2c1cccc(Oc2ccccc2)c1 (stereo not given)
inactive: NCI-H23 lung 48.5% | NCI-H226 lung 53.3% | NCI-H322M lung 75.1% | HOP-62 NSCLC 66.7% | NCI-H460 lung 51.4% | HOP-92 NSCLC 13.4% | NCI-H522 lung 38.2% | A549/ATCC NSCLC 29.9% | 786-0 renal 53.1% | COLO 205 colon 38.3%

C#CC(F)(F)[C@]1(O)CCC2C3CCC4=CC(=O)CCC4=C3[C@@H](c3ccc(N(C)C)cc3)C[C@@]21C (stereo not given in full)
inactive: NCI-H23 lung 96.5% | NCI-H226 lung 98.5% | NCI-H322M lung 92.8% | HOP-62 NSCLC 90.6% | NCI-H460 lung 93.4% | HOP-92 NSCLC 67.8% | NCI-H522 lung 64.7% | A549/ATCC NSCLC 64.8% | 786-0 renal 69% | COLO 205 colon 101%

Nc1ncnc2c1N=C(c1ccc([N+](=O)[O-])cc1)CC(c1ccc3c(c1)OCO3)N2 (stereo not given)
inactive: NCI-H23 lung 83.8% | NCI-H226 lung 86.5% | NCI-H322M lung 87.3% | HOP-62 NSCLC 86.6% | NCI-H460 lung 96.2% | HOP-92 NSCLC 34% | NCI-H522 lung 84.9% | A549/ATCC NSCLC 96.6% | 786-0 renal 98.7% | COLO 205 colon 96.2%

CC1=C2[C@@H](CC1)[C@]1(C)O[C@@](C(C)C)(C[C@H]1OC(=O)CO)[C@H]2OC(=O)CCCc1ccccc1
inactive: NCI-H23 lung 81.4% | NCI-H226 lung 61.4% | NCI-H322M lung 90% | HOP-62 NSCLC 39.5% | NCI-H460 lung 68% | HOP-92 NSCLC 37.4% | NCI-H522 lung 45.1% | A549/ATCC NSCLC 58.4% | 786-0 renal 79.2% | COLO 205 colon 55.1%

Cn1cc(-c2ccc3occ(-c4cccc(-c5ccncc5)c4)c3n2)cn1
inactive: NCI-H23 lung 19.5% | NCI-H226 lung 33.6% | NCI-H322M lung 34.3% | HOP-62 NSCLC 13.9% | NCI-H460 lung 13.5% | HOP-92 NSCLC 50.6% | A549/ATCC NSCLC 17.7% | 786-0 renal 17.7% | COLO 205 colon 14.7%
active: NCI-H522 lung -18.5%

NS(=O)(=O)Oc1cccc(-c2nc3sccn3c2-c2ccccc2)c1
inactive: NCI-H23 lung 76.2% | NCI-H226 lung 85.4% | NCI-H322M lung 89.7% | HOP-62 NSCLC 50.2% | NCI-H460 lung 38.9% | HOP-92 NSCLC 45.8% | NCI-H522 lung 61.5% | A549/ATCC NSCLC 52.6% | 786-0 renal 65.5% | COLO 205 colon 69.7%

O=C(Nc1ncc(Cc2ccccc2Cl)s1)c1ccc2c(c1)OCCO2
inactive: NCI-H23 lung 40.8% | NCI-H226 lung 30.1% | NCI-H322M lung 48.9% | HOP-62 NSCLC 28.3% | HOP-92 NSCLC 56.3% | A549/ATCC NSCLC 20.8% | 786-0 renal 41.2%
active: NCI-H460 lung 5.42% | NCI-H522 lung 1.6% | COLO 205 colon -3.85%

COc1cc2c(c(OC)c1OC)C(=O)CC(c1cccc(C(=O)Nc3ccc(Br)cc3)c1)O2 (stereo not given)
inactive: NCI-H23 lung 60.3% | NCI-H226 lung 37.6% | NCI-H322M lung 59.9% | HOP-62 NSCLC 86% | NCI-H460 lung 78.8% | NCI-H522 lung 48.5% | A549/ATCC NSCLC 78.8% | 786-0 renal 71.8% | COLO 205 colon 81.7%
active: HOP-92 NSCLC -8.2%

O=C(Nc1ccc2c(c1)-c1ccccc1C2)C1CC(=O)N(c2ccc3c(c2)OCO3)C1 (stereo not given)
inactive: NCI-H23 lung 51.6% [50 µM] | NCI-H226 lung 30.2% [50 µM] | NCI-H322M lung 55.9% [50 µM] | HOP-62 NSCLC 70.7% [50 µM] | NCI-H460 lung 32.9% [50 µM] | HOP-92 NSCLC 65% [50 µM] | NCI-H522 lung 77.5% [50 µM] | A549/ATCC NSCLC 66.7% [50 µM] | 786-0 renal 30.9% [50 µM] | COLO 205 colon 86.2% [50 µM]

Cn1ccnc1C(=O)/C=C/c1ccc(CC(=O)Nc2cc(F)c(F)c(F)c2)cc1
inactive: NCI-H226 lung 58.1% | NCI-H322M lung 21.1% | HOP-62 NSCLC 11.8% | HOP-92 NSCLC 69.4% | NCI-H522 lung 12.3% | A549/ATCC NSCLC 28.6% | COLO 205 colon 24%
active: NCI-H23 lung 8.11% | NCI-H460 lung 5.19% | 786-0 renal 6.02%

C=C(C)[C@@H]1CC[C@]2(C(=O)NC(C)=O)CC[C@]3(C)[C@H](CC[C@@H]4[C@@]5(C)CCCNC(C)(C)[C@@H]5CC[C@]43C)[C@@H]12
active: NCI-H460 lung -84.2% | NCI-H522 lung -46.7% | COLO 205 colon -59%
inactive: NCI-H23 lung 59.7% | NCI-H226 lung 83.6% | NCI-H322M lung 63.3% | HOP-62 NSCLC 56.4% | HOP-92 NSCLC 56.4% | A549/ATCC NSCLC 26.8% | 786-0 renal 59.4%

N#C/C(=C/C=C/c1ccccc1)S(=O)c1ccccc1 (stereo not given)
active: NCI-H23 lung -36.6% | HOP-62 NSCLC -25.6% | NCI-H460 lung -30% | HOP-92 NSCLC -58.5% | NCI-H522 lung -68.3% | A549/ATCC NSCLC 2.3% | 786-0 renal -89.7% | COLO 205 colon -56.4%
inactive: NCI-H226 lung 12% | NCI-H322M lung 10.4%

COc1cccc(C2C3=C(COC3=O)N(CCO)c3cc4c(cc32)OCCO4)c1 (stereo not given)
active: NCI-H460 lung 5.46% | NCI-H522 lung -14.6% | COLO 205 colon -68%
inactive: NCI-H23 lung 12.5% | NCI-H226 lung 38.3% | NCI-H322M lung 39% | HOP-62 NSCLC 23.4% | HOP-92 NSCLC 27.6% | A549/ATCC NSCLC 24.6% | 786-0 renal 19.3%

COc1ccccc1NC(=O)n1c(=O)cc(C)c2ccc(O)cc21
inactive: NCI-H23 lung 102% | NCI-H226 lung 93.5% | NCI-H322M lung 103% | HOP-62 NSCLC 102% | NCI-H460 lung 111% | HOP-92 NSCLC 88.9% | NCI-H522 lung 96.2% | A549/ATCC NSCLC 105% | 786-0 renal 115% | COLO 205 colon 110%

Cc1ccc(Nc2nc(N)nc(N)c2N=O)cc1Cl
inactive: NCI-H23 lung 71.9% | NCI-H226 lung 94.1% | NCI-H322M lung 104% | HOP-62 NSCLC 76% | NCI-H460 lung 102% | HOP-92 NSCLC 63% | NCI-H522 lung 75.4% | A549/ATCC NSCLC 98.3% | 786-0 renal 79.4% | COLO 205 colon 111%

Cc1ccccc1NC(=O)c1sc2nc3c(cc2c1N)CCCC3
inactive: NCI-H23 lung 47.2% | NCI-H226 lung 63.4% | NCI-H322M lung 51.1% | HOP-62 NSCLC 27.4% | NCI-H460 lung 11% | HOP-92 NSCLC 17.3% | NCI-H522 lung 11.1% | A549/ATCC NSCLC 34.3% | 786-0 renal 33.7% | COLO 205 colon 15.5%

CCN1C(=O)N(CC)C2C1NC(=S)N2/N=C/C=C/c1cccs1 (stereo not given)
active: NCI-H460 lung 7.03% | NCI-H522 lung -5.25%
inactive: NCI-H23 lung 42.6% | NCI-H226 lung 64.5% | NCI-H322M lung 50.9% | HOP-62 NSCLC 51.1% | HOP-92 NSCLC 88.8% | A549/ATCC NSCLC 24.9% | 786-0 renal 43.1% | COLO 205 colon 18.3%
